What was measured:
Experiment in all cases: growth AUC relative to DMSO control (median of replicates) (fraction); higher = more growth (less inhibition), active = hit call of the paper
Conditions in all cases: 20 µM; 24 h;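 active = AUC reduced over 20% with Padj below 0.05 in at least 2 of 3 replicates; inactive = otherwise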
[1] = test system: Coprococcus comes
In short: (§1)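 Area under the growth curve was normalised to the plate median of solvent-only wells, or to row and column medians on the industrial chemical plate. Growth curves came from anaerobic gut bacterial monocultures in mGAM at 37 °C, seeded at OD600 0.05 with 20 µM compound (1% DMSO), and read at OD600 hourly for 24 h with the minimum OD set to 0. The value is the median of three biological replicates grown on separate days.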

[2] = test system: Escherichia coli ED1a
In short: as §1

[3] = test system: Escherichia coli IAI1
In short: as §1

[4] = test system: Eubacterium rectale
In short: as §1

[5] = test system: Fusobacterium nucleatum subsp. animalis
In short: as §1

[6] = test system: Lactobacillus gasseri
In short: as §1

[7] = test system: Lactobacillus paracasei
In short: as §1

[8] = test system: Odoribacter splanchnicus
In short: as §1

[9] = test system: Parabacteroides distasonis
In short: as §1

[10] = test system: Parabacteroides merdae
In short: as §1

[11] = test system: Roseburia intestinalis
In short: as §1

[12] = test system: Streptococcus salivarius
In short: as §1

Measured: growth AUC

CSc1nnc(C(C)(C)C)c(=O)n1/N=C/C(C)C
inactive: [1] 1.02 | [2] 1.04 | [3] 0.979 | [4] 1.1 | [5] 1.08 | [6] 1.08 | [7] 1.03 | [8] 0.96 | [9] 1.03 | [10] 1.02 | [11] 1.07 | [12] 1

COC(=O)Nc1ccc(Cl)c(Cl)c1
inactive: [1] 0.987 | [2] 0.999 | [3] 0.939 | [4] 0.973 | [5] 0.926 | [6] 1.15 | [7] 1.08 | [8] 0.974 | [9] 0.986 | [10] 0.956 | [11] 1 | [12] 0.918

CN(C)C(=O)NC1CCCCCCC1
inactive: [1] 1.03 | [2] 0.999 | [3] 0.998 | [4] 1.06 | [5] 1.04 | [6] 1.04 | [7] 0.978 | [8] 0.948 | [9] 1.02 | [10] 1.01 | [11] 1.08 | [12] 1.05

CP(=O)(O)CCC(=O)O
inactive: [1] 0.993 | [2] 0.973 | [3] 0.999 | [4] 0.804 | [5] 0.999 | [6] 1.14 | [7] 0.999 | [8] 1.04 | [9] 0.974 | [10] 0.993 | [11] 1.03 | [12] 0.987

O=C(O)CNC(=O)c1cnccc1C(F)(F)F
inactive: [1] 0.96 | [2] 1.03 | [3] 1.02 | [4] 1.01 | [5] 1.14 | [6] 0.903 | [7] 1.11 | [8] 1.02 | [9] 1.03 | [10] 0.992 | [11] 1.03 | [12] 1

Oc1ccccc1O
inactive: [1] 0.993 | [2] 0.994 | [3] 1.01 | [4] 1 | [5] 1.01 | [6] 1 | [7] 0.995 | [8] 1.08 | [9] 1.02 | [10] 1 | [11] 1.1 | [12] 0.987

CCCCCCCCOC(=O)COc1cc(Cl)c(Cl)cc1Cl
inactive: [1] 0.946 | [2] 1.02 | [3] 1.01 | [4] 0.995 | [5] 1.02 | [6] 0.977 | [7] 1.11 | [8] 1.08 | [9] 1.03 | [10] 1.01 | [11] 0.953 | [12] 0.875

COC(=O)c1c(Cl)c(Cl)c(C(=O)OC)c(Cl)c1Cl
inactive: [1] 1.05 | [2] 0.979 | [3] 0.995 | [4] 1.16 | [5] 0.963 | [6] 0.974 | [7] 0.982 | [8] 1.1 | [9] 0.979 | [10] 1.01 | [11] 0.964 | [12] 0.962

[S]
inactive: [1] 0.956 | [2] 0.976 | [3] 0.963 | [4] 1.04 | [5] 1.01 | [6] 0.959 | [7] 1.01 | [8] 1.03 | [9] 0.986 | [10] 1 | [11] 0.952 | [12] 0.997

COC(=O)c1ccc(CNS(C)(=O)=O)cc1S(=O)(=O)NC(=O)Nc1nc(OC)cc(OC)n1
inactive: [1] 1.04 | [2] 1.02 | [3] 1.01 | [4] 1.01 | [5] 0.977 | [6] 0.961 | [7] 0.925 | [8] 1.07 | [9] 1.03 | [10] 1.02 | [11] 0.973 | [12] 1.07

CCNc1nc(N)nc(Cl)n1
inactive: [1] 0.995 | [2] 1 | [3] 1 | [4] 1.02 | [5] 1.04 | [6] 0.933 | [7] 0.891 | [8] 1.02 | [9] 1.02 | [10] 1.02 | [11] 1.01 | [12] 1.03

CCOc1nc(F)cc2nc(S(=O)(=O)Nc3c(Cl)cccc3C(=O)OC)nn12
inactive: [1] 0.984 | [2] 0.991 | [3] 1.01 | [4] 0.967 | [5] 0.995 | [6] 1.01 | [7] 1.06 | [8] 1.04 | [9] 1.05 | [10] 1.02 | [11] 1.04 | [12] 1.01

CCc1cccc(CC)c1N(COC)C(=O)CS(=O)(=O)[O-].[Na+]
inactive: [1] 0.971 | [2] 0.979 | [3] 0.987 | [4] 1.02 | [5] 1.07 | [6] 1.05 | [7] 1.02 | [8] 1.01 | [9] 1 | [10] 1.01 | [11] 1.03 | [12] 0.964

CNc1nc(NC(C)C)nc(SC)n1
inactive: [1] 0.962 | [2] 1 | [3] 0.988 | [4] 0.879 | [5] 0.922 | [6] 1.18 | [7] 1.05 | [8] 0.984 | [9] 0.985 | [10] 0.993 | [11] 0.995 | [12] 0.975

COC1CCC2(CC1)NC(=O)C(O)(c1cc(C)ccc1C)C2=O (stereo not given)
inactive: [1] 1.03 | [2] 1.01 | [3] 1.02 | [4] 1.1 | [5] 1.16 | [6] 1.02 | [7] 1.06 | [8] 1.06 | [9] 1.02 | [10] 1.06 | [11] 1.01 | [12] 1.01

CC(C)CCCCCOC(=O)C(C)Oc1ccc(Cl)cc1Cl (stereo not given)
inactive: [1] 1.01 | [2] 0.979 | [3] 1.02 | [4] 1.21 | [5] 1.06 | [6] 0.817 | [7] 0.962 | [8] 0.814 | [9] 0.925 | [10] 0.9 | [11] 1.03 | [12] 0.982

C=O
inactive: [1] 0.998 | [2] 1.03 | [3] 0.999 | [4] 0.921 | [5] 1 | [6] 1.04 | [7] 1.06 | [8] 1.03 | [9] 1.03 | [10] 1.03 | [11] 1.1 | [12] 1

Cc1nn(C)c(Oc2ccccc2)c1/C=N/OCc1ccc(C(=O)OC(C)(C)C)cc1
inactive: [1] 0.996 | [2] 0.984 | [3] 0.991 | [4] 0.907 | [5] 0.973 | [6] 0.901 | [7] 1.01 | [8] 1.01 | [9] 1.03 | [10] 0.925 | [11] 0.924 | [12] 0.993

CN(C)c1ccc(N=NS(=O)(=O)[O-])cc1.[Na+]
inactive: [1] 1.03 | [2] 1.02 | [3] 1.03 | [4] 0.973 | [5] 1.01 | [6] 0.967 | [7] 1.02 | [8] 1.03 | [9] 1.04 | [10] 0.996 | [11] 1.03 | [12] 1.01

CC(=O)Oc1c(Cl)c(Cl)c(Cl)c(Cl)c1Cl
active: [8] 0.548 | [9] 0.542 | [10] 0.558
inactive: [1] 0.953 | [2] 0.936 | [3] 0.808 | [4] 0.942 | [5] 0.782 | [6] 0.871 | [7] 1.05 | [11] 1.04 | [12] 0.909

CNC(=O)/C(=N/OC)c1ccccc1COc1cc(C)ccc1C
inactive: [1] 0.974 | [2] 1.01 | [3] 1 | [4] 0.92 | [5] 0.931 | [6] 1.01 | [7] 1.01 | [8] 0.981 | [9] 0.92 | [10] 0.926 | [11] 1.02 | [12] 1.06

CC[N+](CC)(CC(=O)Nc1c(C)cccc1C)Cc1ccccc1.O=C([O-])c1ccccc1
inactive: [1] 1.04 | [2] 1.01 | [3] 1.04 | [4] 1.14 | [5] 1.02 | [6] 0.967 | [7] 1.05 | [8] 0.995 | [9] 1.06 | [10] 1.05 | [11] 1.02 | [12] 1.01

CCOC(=O)[C@@H](C)Oc1ccc(Oc2nc3ccc(Cl)cc3o2)cc1
inactive: [1] 1.01 | [2] 1.03 | [3] 1 | [4] 0.876 | [5] 1.02 | [6] 0.991 | [7] 1.03 | [8] 1.09 | [9] 0.999 | [10] 0.971 | [11] 0.975 | [12] 1.05

O=C(O)Cc1c(Cl)ccc(Cl)c1Cl
inactive: [1] 0.959 | [2] 0.947 | [3] 0.999 | [4] 0.96 | [5] 0.928 | [6] 1.06 | [7] 1.03 | [8] 0.946 | [9] 1.05 | [10] 1.01 | [11] 0.979 | [12] 1.01

N#Cc1cc(Cl)c(O)c(Cl)c1
inactive: [1] 1.02 | [2] 0.926 | [3] 0.9 | [4] 0.972 | [5] 1.03 | [6] 1.17 | [7] 1.03 | [8] 0.998 | [9] 0.956 | [10] 0.93 | [11] 1.08 | [12] 1.02
